hgDAF-12 ag: H. glycines DAF-12 receptor agonists, primary screen, cell-based, luminescence, HEK293, GAL4 fusion, UAS-luciferase. HEK293 GAL4-hgDAF12 UAS-luciferase reporter, agonist luminescence; normalized to butyrate control. hit rate 1.8% among 370,000. activation, % at 6.8 µM. AID 687014, 2013;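 active = activation above a cutoff set at the mean of all screened compounds plus 3 SD, cut at about 10% in these data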;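 note: 0% = DMSO wells and 100% = sodium butyrate wells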
DAX1 inh-1: DAX1 (NR0B1) inhibitors on StAR promoter, primary screen, cell-based, luminescence, SF-1 (NR5A1), full-length DAX-1; hit rate 1.1% among 370,000; AID 652010, 2013; HEK293T StAR-luciferase reporter, SF-1/DAX-1 repression relief; inhibition, % at 6.8 µM;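 active = inhibition above the mean over all tested compounds plus 3 SD, cut at about 3.6% in these data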;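 note: 0% = DAX-1 cells with DMSO and 100% = cells lacking DAX-1 with DMSO; higher inhibition means more luminescence from relief of DAX-1 repression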
DAX1 inh-2: DAX1 (NR0B1) inhibitors, primary screen, cell-based, HEK293, Gal4-DAX1, luciferase luminescence; inhibition, % at 6.75 µM; HEK293 Gal4-DAX1 luciferase reporter; hit rate 0.99% among 340,000; Nuclear receptor subfamily 0 group B member 1 (Homo sapiens), P51843;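 active = inhibition above the mean over all tested compounds plus 3 SD, cut at about 4.2% in these data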;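 note: 0% = DAX1-transfected cells with DMSO and 100% = empty-vector control cells with DMSO; inhibition shows as a rise in luminescence from relieved DAX1 repression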
Target sequence (P51843 207-470 limits assumed): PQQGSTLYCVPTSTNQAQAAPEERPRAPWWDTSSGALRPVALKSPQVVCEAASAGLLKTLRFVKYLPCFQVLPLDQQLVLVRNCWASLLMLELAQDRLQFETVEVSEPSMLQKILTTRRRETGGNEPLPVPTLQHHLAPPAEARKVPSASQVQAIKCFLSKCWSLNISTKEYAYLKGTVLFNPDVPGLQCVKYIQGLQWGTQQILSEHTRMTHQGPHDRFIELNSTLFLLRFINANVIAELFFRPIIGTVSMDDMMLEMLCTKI
hcDAF-12 act: H. contortus DAF-12 nuclear receptor activators, primary screen, cell-based, luminescence, HEK293, lit1-tk-luc reporter | activation, % at 6.8 µM | hit rate 1.4% among 370,000 | HEK293 hcDAF-12 lit1-tk-luc reporter; 0% DMSO, 100% Δ7-dafachronic acid;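 active = activation above the mean of all tested compounds plus 3 SD, cut at about 5.5% in these data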;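 note: 100% = response to 3 µM Δ7-dafachronic acid high control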
Rev-erbA mod: modulators of Rev-erb alpha DNA binding, primary screen, biochemical, FITC-DNA, fluorescence polarization, uHTS. Rev-erbα–FITC-DNA binding, 90 min. hit rate 0.79% among 370,000. Nuclear receptor subfamily 1 group D member 1 (Homo sapiens), P20393. activity, % at 10 µM. AID 1259318, 2017;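 active = activity above about 14%, limit read from the data; passing the limit was not always enough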;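 note: 0% = DMSO wells with 35 nM protein and 100% = DMSO wells with 750 nM protein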
ssDAF-12 act: S. stercoralis DAF-12 nuclear receptor activators, primary screen, cell-based, luminescence, HEK293, GRIP1 co-expression, lit1-tk-luc; HEK293 ssDAF-12/GRIP1 lit1-tk-luc reporter; % of 3 µM dafachronic acid response; activation, % at 6.8 µM; hit rate 1% among 370,000; AID 652126, 2013;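 active = activation above the mean over all tested compounds plus 3 SD, cut at about 0.9% in these data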;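 note: 0% = DMSO-only wells and 100% = 3 µM delta7-dafachronic acid wells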
Starred values were filed as active, the others as inactive; x = not tested or not shown; ! = not confirmed by another sample. A selection: hits, their analogues and other compounds. The true share with any hit is near 4.8%.

SMILES	hgDAF-12 ag	DAX1 inh-1	DAX1 inh-2	hcDAF-12 act	Rev-erbA mod	ssDAF-12 act
CC(C)(C)NC(=O)c1cc(-c2ccc3c(c2)OCO3)nc2ccccc12	4	-1	0	5.9*	-3	0
CN(C)c1ccc(C(O)Cc2nc3ccccc3n2C)cc1 (stereo unspecified)	0	2	-1	5.6*	-3	-1
COC(=O)[C@]12C[C@H](CC(=O)NCCCCc3ccccc3)C(=O)N(CCC3=CCCCC3)C1=C[C@H](C(C)(C)C)O[C@@H]2C	3	0	x	-1	3	-1
N#Cc1c(-c2ccccc2)cc2nc3ccccc3n2c1N	-1	0	4.3*	-1	0	0
Cc1oc(-c2ccc(Cl)cc2)cc1C(=O)O	3	1	5.5*	1	1	0
CC(=O)Nc1ccc(NC(=O)c2cccc(-c3cc4ccccc4oc3=O)c2)cc1	8	2	2	1	0	-1
O=C(Cc1c[nH]c2ccccc12)Nc1ccc(Nc2cccnc2)c(-c2ccc(OC(F)(F)F)cc2)c1	0	-1	x	1	9	-1
CC(C)CN1CCC(=O)N(CCOc2ccccc2)CC1	3	1	4.3*	2	-5	0
C/C(=C/c1nc(N)n(Cc2ccccc2)c1Cc1ccccc1)Cn1[nH]c(=O)n(-c2ccccc2)c1=O	-2	-1	x	1	0	-2
Cn1c(N)c(C(=O)COC(=O)C2(c3ccc(F)cc3)CCCC2)c(=O)n(C)c1=O	-1	0	0	-2	-4	-1
CCOC(=O)Cc1nnc(NC(=O)COc2ccc(C)cc2)s1	3	0	0	-1	-6	-1
CC(C)Cc1nnc(NC(=O)C2=COCCO2)s1	7	3.8*	2	2	9	-1
Cc1cc(C)c(CN2CCN(C(=O)Cn3cc(C)c(=O)[nH]c3=O)CC2)c(C)c1	-2	-1	x	-1	-5	-1
C/C(=N\NC(=O)c1cccs1)c1ccc2ccccc2c1	11*	2	4	3	-8	-1
CC/C=C\[C@H](O)[C@H](O)C1=C(C)C(=O)[C@]2(O1)C(=O)N[C@@](OC)(C(=O)c1ccccc1)[C@@H]2O	-1	-1	x	1	-2	-1
Cc1ccc2c(c1)NC(=O)C(CC(=O)NC1CCCCC1C)O2 (stereo unspecified)	-1	0	4.8*	0	5	-2
CN(C)C(=O)C[C@H]1C[C@@H]2c3cc(NC(=O)NC4CCCC4)ccc3O[C@@H]2[C@@H](CO)O1	0	0	x	-1	5	0
CC(C)(C)c1ccc(-c2cn(C[C@H](Cc3ccccc3)n3c(=O)c4ccccc4n3Cc3ccco3)nn2)cc1	3	1	x	-1	1	-1
CN(C)c1ccc(/C=C(/NC(=O)c2ccccc2)C(=O)N/N=C/c2ccc([N+](=O)[O-])c(O)c2)cc1	12*	1	-3	2	6	0
COc1ccc(OCCOCCN2CCc3ccccc3C2)cc1	0	0	-1	0	-8	0
CCc1ccc(NC(=O)c2cc(-c3cccs3)on2)cc1	8	1	2	-1	4	0
CCN(CC)c1ccc2cc(-c3nc4ccccc4n3C)c(=O)oc2c1	3	3.6*	2	2	11	1.0*
COC(=O)c1cc(-c2cccc(OC(F)(F)F)c2)c(=O)n2c1CCC2	-3	-1	x	1	4	-1
CN1CCN(CCCNC(=O)c2ccc(CS(=O)(=O)c3ccc(Br)cc3)o2)CC1	1	-1	4.3*	-3	-5	-1
Cc1ccc(C)c(NC(=S)c2ccccn2)c1	8	0	0	2	7	0
SMILES	hgDAF-12 ag	DAX1 inh-1	DAX1 inh-2	hcDAF-12 act	Rev-erbA mod	ssDAF-12 act
COCCNC(=O)C[C@H]1CC[C@H]2[C@@H](COc3ccc(NC(=O)Nc4cccc(F)c4)cc3C(=O)N2C)O1	-2	1	x	-1	12	-1
O=c1[nH]c(Cc2ccccc2)nc2scc(-c3ccccc3)c12	1	0	0	-2	-4	-1
CC(C)Oc1ccc(CCNC(=O)CC2C(=O)NCCN2C)cc1 (stereo unspecified)	-1	2	4.4*	-1	-2	-1
C/C(=C\c1ccccc1)C(=O)Nc1cc(C)on1	11*	0	0	1	1	-1
COC(=O)c1cn(C(=O)c2ccccc2)c2ccccc12	0	0	1	2	-7	0
O=C(CSc1nnc(Cc2cccs2)n1-c1ccccc1)Nc1ccccc1-c1ccccc1	3	-1	x	-1	1	-1
CC(=O)/C=C1/C(=O)Nc2ccccc21	2	0	0	6.0*	2	0
Cc1cc(C(=O)Nc2ccc3c(c2)OCCO3)c(C)o1	9	3	1	4	-4	0
Cc1cc(C)n2c(SCC#N)nnc2n1	-3	-1	4.6*	-1	3	-1
CC(C)[C@H](NC(=O)c1ccc(Cl)c(Cl)c1)C(=O)N1CCC[C@H]1C(=O)NCCc1ccccc1Cl	-1	1	x	-2	-6	-1
CCCCNC(=O)OC1CCC12CCC(c1ccccc1)CC2 (stereo unspecified)	6	-2	x	0	6	-2
COc1ccc(CNC(=O)c2cc3ccccc3oc2=O)cc1	-1	0	3	-1	-3	-1
CS(=O)(=NS(=O)(=O)c1ccc(Cl)cc1)c1ccccc1 (stereo unspecified)	3	0	4.3*	0	1	-2
Cn1c(=O)[nH]c(=O)c2c1nc(NCc1ccco1)n2CCCc1ccccc1	1	0	4.5*	0	0	-1
CC(=O)OCC(=O)c1c[nH]c2ccccc12	2	0	2	5	-8	1.1*
COc1ccc(OC)c(NC(=O)COC(=O)CNC(=O)c2ccc(OC)c(OC)c2)c1	3	0	0	-1	-1	-1
CCN1CCN(CC(=O)N/N=C/c2ccc(F)cc2F)CC1	1	0	-1	0	-1	1.1*

High-throughput results (PubChem BioAssay)
